Assay outcomes deposited in PubChem BioAssay by National Center for Advancing Translational Sciences (NCATS).
p53null 39C tox: p53 null cell cytotoxicity, nonpermissive temperature; Potency, µM (highest dose often 46.1 µM), inactives show at the top dose activity, negative = cell killing, usual class: cytotoxic; AID 904; H1299 p53-null (neo) cells, 39C, ATPlite viability, 24 h; 55,000 tested, 0.97% active;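 also: potency is read from the fitted curve at half-maximal effect; 0% = DMSO only and -100% = full killing by 100 µM tamoxifen; nearly all actives have a fitted effect of over 50% in size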
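Concentration-response (up to 46 uM) was run for 24 h at the nonpermissive 39C on H1299-p53A138V or H1299-neo cells. ATP content was measured with ATPlite luminescence. AC50 values were Hill-modeled after normalizing between DMSO and 100 uM tamoxifen killing.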
DRV1 agonist: agonists of human resolvin D1 receptor DRV1 (GPR32). activation, % at 76.9 µM. 48,000 tested, 2.5% active. AID 1346428. O75388. CHO-K1 GPR32 beta-arrestin PathHunter luminescence, 90 min; zero percent set by DMSO-only wells;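 active = activation of at least 60% and not above a set upper limit, about 1 call in 100 departs from these limits; inconclusive = activation of 40% to 60%, or above that upper limit; inactive = activation under 40%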; also: 0% is about no effect
Target sequence (O75388 whole entry, looked up): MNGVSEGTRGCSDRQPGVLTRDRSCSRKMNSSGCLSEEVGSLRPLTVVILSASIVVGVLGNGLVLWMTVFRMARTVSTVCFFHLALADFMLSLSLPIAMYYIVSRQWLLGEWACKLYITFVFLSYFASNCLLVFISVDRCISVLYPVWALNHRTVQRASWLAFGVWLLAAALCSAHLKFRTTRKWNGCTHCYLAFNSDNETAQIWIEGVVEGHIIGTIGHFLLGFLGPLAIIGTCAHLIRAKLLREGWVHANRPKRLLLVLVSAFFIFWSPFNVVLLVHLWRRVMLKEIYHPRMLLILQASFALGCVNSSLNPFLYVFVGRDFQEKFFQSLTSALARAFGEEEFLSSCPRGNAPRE
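GPR32 activation in stably transfected CHO-K1 cells, detected as beta-arrestin recruitment by enzyme-fragment complementation. Compound exposure: 90 min, 37 °C.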
HTT promoter inh: inhibits huntingtin promoter activity; HEK293 HTT promoter firefly luciferase reporter, 24 h; Potency, µM (doses to about 57.5 µM), for inactives: at the top dose activity change, negative = inhibition, hits mostly inhibitors; 48,000 tested, 0.93% active; also: potency is read from the fitted curve at half-maximal effect; nearly all actives have a fitted effect of over 50% in size
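Firefly luciferase signal from promoter-reporter HEK293 cells was scaled between vehicle (0%) and zero RLU (-100%). Compounds were tested at final concentrations of up to 57.5 uM over 24 h at 37 degrees C. PTC124 at 50 uM final served as control inhibitor.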
p53null 32C kill: kills p53 null cells at the permissive temperature | H1299-neo p53 null cells, ATP luminescence, 24 h, 32C | Potency, µM (highest dose often 46.1 µM), inactives show at the top dose activity change, negative = cytotoxicity, usual class: cytotoxic | 55,000 tested, 0.62% active;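 also: potency is read from the fitted curve at half-maximal effect; 0% = DMSO only and -100% = full killing by 100 µM tamoxifen; nearly all actives have a fitted effect of over 55% in size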
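Overnight 37C seeding (600 cells/well) of H1299-neo preceded a 24 hr, 32C exposure to compounds up to 46 uM. ATP levels, read by luminescence after 20 min at RT, indicated surviving cells.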
HTT-AS promoter: activates huntingtin-antisense promoter activity. HEK293 HTT-AS promoter firefly luciferase reporter, 24 h; response scale: percent change from vehicle, -100% = no light. Potency, µM (top dose mostly 57.5 µM), without a hit: at the highest dose activity change, positive = activation, hits mostly activators. 48,000 tested, 0.24% active; also: potency is read from the fitted curve at half-maximal effect; nearly all actives have a fitted effect of over 55% in size
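Quantitative HTS used concentration series of up to 57.5 uM final on HEK293 luciferase reporter cells, 24 h at 37 degrees C. Readout was Dual-Glo firefly luminescence.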
* marks the source's active call; other numbers are inactive results; ? = inconclusive; / = no result given; ! = a repeat was not active; [ ] = dose if it differs, or a comment. Compounds with a hit are over-represented: about 3.9% of the library has one in this group of screens. Unless noted, calls follow the shape of the dose curve; as a rule, active = well fitted curve in the direction sought with a large enough effect; inconclusive = small, poorly fitted or top-dose-only effect, or another doubt; inactive = no such curve, though single readings can be large; an effect the other way counts as inactive or inconclusive.

SMILES	p53null 39C tox	DRV1 agonist	HTT promoter inh	p53null 32C kill	HTT-AS promoter
COc1cccc(C(=O)Nc2nc(-c3nnn(-c4ccccc4C(F)(F)F)c3C)ns2)c1	?	91*	?	48%	-26%
COc1cc(CNC(=O)c2cc3n(n2)CCCN(Cc2ccc(C)cc2)C3=O)cc(OC)c1OC	-2%	-5	?	1%	-16%
CN(C)c1ccc(C(=C2C=CC(=[N+](C)C)C=C2)c2ccc(N(C)C)cc2)cc1	/	-79	?	/	-79%
COc1cc(CN(C(=O)COc2ccc(C)cc2)c2ccccn2)cc(OC)c1OC	-18%	-7	?	-14%	-30%
CC(C)c1ccc(Nc2c(-c3ccccc3O)nc3cnccn23)cc1	25µM*	?	-22%	34%	-27%
CC1CCN(c2cc(N3CCN(C)CC3)ccc2NC(=O)c2cc(C#N)c[nH]2)CC1	/	/	-7%	/	-3%
O=C(Nc1cccc(C(F)(F)F)c1)c1cccc(C(=O)Nc2cccc(C(F)(F)F)c2)c1	13%	?	-24%	-2%	-31%
COc1ccc(CNC(=O)c2ccc(-c3nc(CS(=O)c4ccc(C)cc4)c(C)o3)cc2)cc1 (configuration not stated)	-3%	70*	?	-9%	-30%
O=C(O)c1cccnc1Nc1cccc(C(F)(F)F)c1	/	100*!	-5%	/	-15%
CCc1cc(C(C)=NOCc2ccc(C3CCCCC3)c(C(F)(F)F)c2)ccc1CN1CC(C(=O)O)C1	/	/	-11%	/	-13%
Cc1cccc(C(=O)Nc2nnc(S(=O)(=O)N3CCCc4ccccc43)s2)c1	0%	48	?	6%	-69%
CC1(C)OC(=O)Nc2ccc(Br)cc21	/	-5	1%	/	-3%
CC(C)c1ccc(C2=CC(c3cccc(Cl)c3)n3ncnc3N2)cc1 (configuration not stated)	7%	74*	-37%	8%	-20%
CCCCN(C)CC(O)Cn1cc(/C=C/C(=O)c2ccc(Br)cc2)c2ccccc21 (configuration not stated)	13µM*	74*	-17%	?	-34%
COc1ccc(C(=O)Nc2nc3ccc(S(C)(=O)=O)cc3s2)cc1	-11%	/	/	-1%	/
COc1ccc(Nc2cc(C(=O)NCCCN(C)Cc3ccccc3)c3ccccc3n2)cc1	?	-33	?	7%	-18%
COc1cccc(NC(CNS(=O)(=O)c2ccc(Cl)cc2)c2ccccc2)c1 (configuration not stated)	?	77*	?	59%	-41%
CCn1cnc2cc(NC(=O)c3ccco3)ccc21	13µM*	/	/	10µM*	/
O=C(COc1ccccc1Cl)Nc1ccc2nc(SCC(=O)N3CCOCC3)sc2c1	-10%	3	-25%	-11%	-42%
Cc1oc(-c2ccc(C(=O)Nc3cccc(C(F)(F)F)c3)cc2)nc1CSc1ccccc1	?	-16	1.8µM*	23%	-89%
CCOC(=O)c1cccc(NC(=O)c2ccc3c(Cl)c4c(nc3c2)CCC4)c1	0.4µM*	-9	-5%	?	-11%
COc1ccccc1N1CCN(Cc2cc(COC(C)C)c3cccnc3c2O)CC1	1.6µM*	-6	?	16µM*	-34%
COC(=O)[C@H](CCCN=C(N)N)NS(=O)(=O)c1ccc(C)cc1	/	/	-7%	/	-2%
COc1ccc(OC)c(NC(=O)c2noc3c2CCCC3)c1	-15%	-24	30%	-6%	29%
CC1CCN(C(=O)c2cc(-c3ccc(Cl)cc3)on2)CC1	-19%	13	74%	-6%	2µM*
O=C1Nc2ccccc2C1(c1ccc(O)cc1)c1ccc(O)cc1	/	-2	-14%	/	-34%
CCn1c(C)cc(/C=C2/SC(=S)NC2=O)c1C	/	/	/	18µM*	/
CCCCCCCCCCCCCCCCCCN(C)C	/	2	-5%	/	-11%
CSc1ccc(/C=C/c2nc3ccccc3n2S(=O)(=O)c2ccc(Br)cc2)cc1	2.5µM*	-11	?	3.2µM*	-69%
CC1CCN(S(=O)(=O)c2nnc(NC(=O)c3cccc(Br)c3)s2)CC1	6%	73*	?	7%	-55%
